# From PMC12136788
# Substitutions are numbered along the chain they refer to. The full ranking holds about 5,800 sequences; the median of “enrichment r” is about 0.68, and the highest 2% start at about 11. The sample holds the highest values, similar sequences and a random draw of the others, so the mix is not that of the screen.
# B1: chr2:96185838:96185916:-|3pUTR|ENSG00000084090|msi1_unk|FALSE|overlapping (ssRNA)
# RNA: GGGAGUUCUACAGUCCGACGAUCUGGGAGACUAAUCCUUUUAGAUAGUAGCUUUUUGAUGCUCAAAACAUCACAUUUAAAUUUAGUUUAAAAAUUUUUUAACUUUUGUGUCAAAUAGGAGUUGAGGAAUUGAGCAGGAUUCUACAACAGAGGAUUGAGCAUCA
# B2: ENSG00000168615:stop:overlap|stop_codon|ENSG00000168615|stop_codon|NA|stop_codon (ssRNA)
# RNA: GGGAGUUCUACAGUCCGACGAUCCUGGCCAGAAUACCCAAAAUAAUUGGCAGAUGUCAAAUUUGGCUUUCUGUGUUUAUUACUAGAGCAUAAACAUUUCUAGUUUUGUUUGAGUGUUUUACAGUCCUUUUUGGCAGUUAGGUACAACAGAGGAUUGAGCAUCA
# B3: chr5:6669452:6669553:+|3pUTR|ENSG00000145545|unk|FALSE|unique (ssRNA)
# RNA: GGGAGUUCUACAGUCCGACGAUCCAUCUCAUCUGGAGUUUUUAAAUGCCAUUUGUUUCAGUUGUCUUUAACAACAUAAUAAAUAGACUUUGCCAUUUAACAAGGUAGCUCAAAUUCUUUUACUAAUUGUUACAUCGAAACAUUCAACAGAGGAUUGAGCAUCA
# B4: chr16:2708819:2708933:+|3pUTR|ENSG00000167977|unk|FALSE|unique (ssRNA)
# RNA: GGGAGUUCUACAGUCCGACGAUCCUCUCUGGGGAGCUGCUGGCCGCUUAGCGUUGUUUGAUUUUUGACCUUGACAUAGUAGAUAGGCUUGUGGUUUUUUUAAUUUAAAGAUAUUAAGACUUAAUUCACUAAAAUUUAUUCUAACAACAGAGGAUUGAGCAUCA
# B5: chr2:216672738:216672882:-|3pUTR|ENSG00000115461|msi1|FALSE|unique (ssRNA)
# RNA: GGGAGUUCUACAGUCCGACGAUCUUCUCUUAGGCUUUUGUUUCUAUUUCAAACAUACUUUCUUGGUUUUCUAAUGGAGUAUAUAGUUUAGUCAUUUCACAGACUCUGGCCUCCUCUCCUGAAAUCCUUUUGGAUGGGGAAAGGCAACAGAGGAUUGAGCAUCA
# B6: chr16:2708819:2708933:+|3pUTR|ENSG00000167977|unk|total|mutant (ssRNA)
# RNA: B4 RNA with U48C, A49C, U76C, A77C, U79C, A80C, U83C, A84C
# B7: chr10:98383567:98383797:-|three_prime_utr|ENSG00000119943|control|control|control (ssRNA)
# RNA: GGGAGUUCUACAGUCCGACGAUCCCACCCCUGAAUUCCAAGUGCUCCAUUGGAUCAGCUUCCCAGGAAGUUCAGCUUCGGGUUAGUACAUAAGGCCACCACAAUGCUCAAGAAAUUAUUUUAGAAAAAACGUACGAGUUACAUCAACAGAGGAUUGAGCAUCA
# B8: chr12:103777333:103777434:-|3pUTR|ENSG00000111696|msi1|total|mutant (ssRNA)
# RNA: GGGAGUUCUACAGUCCGACGAUCUCCUGAACAUUUACGGGCUAUGCAUUGGGAACUGCAGGGGCACAGUGAUGGGCAAAGAUCCGCUGCUUCCAGAAGGCUGAUUUCGUGGGCUCCACAAUGGUAAAACGCUGCUGUGAGUGGCAACAGAGGAUUGAGCAUCA
# B9: chr10:121957106:121957207:-|3pUTR|ENSG00000107672|msi1|FALSE|bound_elsewhere (ssRNA)
# RNA: GGGAGUUCUACAGUCCGACGAUCUGUAUCGUACAUAUUGUAUGAUUCAACAUUUUUAAAGGCAGAUUGUUUUUAGUAAAAUGUAGCUUUUGAUAGUUAAUAAAUUUGUCAUGGUUGUCUUUGAUUAAAGGAAACUCACCGCCACAACAGAGGAUUGAGCAUCA
# B10: chr4:56502255:56502306:+|3pUTR|ENSG00000174780|msi1_unk|FALSE|overlapping (ssRNA)
# RNA: GGGAGUUCUACAGUCCGACGAUCAUUUCAGCUGGAGUCUGAAGAUACUUGUUUCUGUUCAAGUCCCACUUUAAAUUAUGUCUUAGGAGACUGAAAGUGGAAUCUUCUGAGCAUUCCUAAAUAUCUGCUUAGAAAUAUCAUGUGCAACAGAGGAUUGAGCAUCA
# B11: chr7:152122106:152122213:+|3pUTR|ENSG00000178234|unk|total|mutant (ssRNA)
# RNA: GGGAGUUCUACAGUCCGACGAUCAGUGGUUUUUAUCUGAUCAGGAACUUGUCAUGAUUUCCUUUCUCCGACUUCACCGGAGACCGUGCUUUAAAAAAAAAAAAAACUUCUAUUAUUUGUUCCGUAUGUUGUAAGCCGAUCAUUCAACAGAGGAUUGAGCAUCA
# B12: chr17:61865808:61865921:-|3pUTR|ENSG00000108506|unk|FALSE|unique (ssRNA)
# RNA: GGGAGUUCUACAGUCCGACGAUCUUCUAUGAGAAUGAGUUUGUAGCUGUUUCAAAUCAUGAAGUGCAUAGUAUCACAUGUGAUAGAAUAUUUAUAACUUUUUAUUAGAUGCUUAAUGUUCAAUUAAGUAAUUUUGAUGUGAAACAACAGAGGAUUGAGCAUCA
# B13: chr14:100278170:100278208:+|3pUTR|ENSG00000100811|msi1_unk|FALSE|overlapping (ssRNA)
# RNA: GGGAGUUCUACAGUCCGACGAUCGCUAUCUUAAUUUUGGUUGUAUUCUUUGAUGUUAACACAUUUUGUAUAAUUGUAUCGUAUAGCUGUAUUGAAUCAUGUAGUAUCAAAUAUUAGAUGUGAUUUAAUAGUGUUAAUCAAUUUCAACAGAGGAUUGAGCAUCA
# B14: chr21:14371318:14371404:-|3pUTR|ENSG00000155304|msi1_unk|total|mutant (ssRNA)
# RNA: GGGAGUUCUACAGUCCGACGAUCUAUGAAUAACAAUCUGAAGUCUUUUCAUAAAAAAAAUUAAUAAACUUCCGUUGUACAUUCCGCCAGUGUUAUUUGAAGUAUGUAACUUUUAAAAUAUUAAGUGUCUUGUAUGAUCCGAAUCAACAGAGGAUUGAGCAUCA
# B15: chr5:160402147:160402258:-|3pUTR|ENSG00000164609|unk|FALSE|unique (ssRNA)
# RNA: GGGAGUUCUACAGUCCGACGAUCAUGGUUUACAUUACCGUUUGUUUUCAUUGUGAUUGCCCCUAUGUAACAAUCAUGAAUAUUAGAUUUUUUAAAUUGUAGAAUAUCCUAAUAUUUAUAGCCAGCAGCUGUUACUUUGUUUGUCAACAGAGGAUUGAGCAUCA
# B16: chr11:101890673:101891278:-|three_prime_utr|ENSG00000187151|control|control|control (ssRNA)
# RNA: GGGAGUUCUACAGUCCGACGAUCGUAAUGCAAGUUCUACAAUGAUAAUAUAUUAAAGAUUUUUAAAAGUUUAUCUUUUCACUUAGUGUUUCAAACAUAUUAGGCAAAAUUUAACUGUAGAUGGCAUUUAGAUGUUAUGAGUUUCAACAGAGGAUUGAGCAUCA
# B17: chr7:152122106:152122213:+|3pUTR|ENSG00000178234|unk|FALSE|unique (ssRNA)
# RNA: B11 RNA with C67U, C68A, C76U, C77A, C83U, C84A, C121U, C122A, C135U, C136A
# Target: T1, UNK ZnF1-6 (called full-length) (human, UniProt Q9C0B0 30-357)
# T1 sequence: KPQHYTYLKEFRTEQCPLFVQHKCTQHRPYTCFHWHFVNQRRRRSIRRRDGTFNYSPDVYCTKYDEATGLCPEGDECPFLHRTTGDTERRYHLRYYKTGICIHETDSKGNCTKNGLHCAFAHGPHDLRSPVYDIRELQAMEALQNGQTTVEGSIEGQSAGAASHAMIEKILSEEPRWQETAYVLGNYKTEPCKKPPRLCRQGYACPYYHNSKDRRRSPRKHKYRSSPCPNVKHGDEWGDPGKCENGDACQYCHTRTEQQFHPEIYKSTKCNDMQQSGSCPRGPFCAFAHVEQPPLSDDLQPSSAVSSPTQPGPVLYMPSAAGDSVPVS
# Assay: nsRBNS (natural sequence RNA bind-n-seq); RBNS binding buffer (assumed for nsRBNS): 25 mM Tris pH 7.5, 150 mM KCl, 3 mM MgCl2, 0.01% Triton X-100, 500 ug/ml BSA, 20 U/ml SUPERase-In, 4 C; UNK is unkempt and MSI1 is Musashi-1; names of the RNAs are library labels; protein concentration not given here; high values mean tight binding
row,Binder,binding signal
1,B1,27.5 enrichment R
2,B2,0.532 enrichment R
3,B3,0.535 enrichment R
4,B4,14.8 enrichment R
5,B5,5.21 enrichment R
6,B6,2.05 enrichment R
7,B7,2.25 enrichment R
8,B8,0.856 enrichment R
9,B9,13.5 enrichment R
10,B10,0.869 enrichment R
11,B11,0.949 enrichment R
12,B12,2.51 enrichment R
13,B13,14.1 enrichment R
14,B14,0.702 enrichment R
15,B15,5.04 enrichment R
16,B16,5.03 enrichment R
17,B17,35 enrichment R
